Activity calls are given as the source filed them.
How the values were obtained:
[1] = test system: Plasmodium falciparum Sir2 (PF13_0152, Sir2A); experiment: pfSir2 binders on small-molecule microarrays, primary screen, biochemical, small-molecule microarray, 635 nm fluorescence (AID 1098); conditions: small-molecule microarray binding, fluorescence 635 nm; higher = more signal;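 also: score merges spot fluorescence intensity with its signal-to-noise ratio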
[2] = small-molecule microarray binders of probe aDKK1, primary screen, biochemical, biotinylated probe, 635/667 nm fluorescence (AID 1099); conditions: higher = more signal;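 also: score merges 667nm spot fluorescence with signal to noise across triplicate slides; reference of the scale not given here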
[3] = small-molecule microarray binders of probe aCHRDL2, primary screen, biochemical, biotinylated probe, 635/667 nm fluorescence (AID 1100); conditions: higher = more signal
[4] = splicing luciferase reporter signal modulators, primary screen, spliceosome inhibition project, cell-based, HEK293, splice +/- reporter (AID 1101); conditions: luminescence, 24 h, higher = more signal, called active from +8 up or from −8 down;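 also: HEK293 cells carrying a splicing-competent luciferase reporter gene; test concentration not given here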
[5] = target: Fibroblast growth factor 10 (Homo sapiens) (UniProt O15520); experiment: FGF10 binders on small-molecule microarrays, primary screen, biochemical, small-molecule microarray, 635 nm fluorescence (AID 1102); conditions: FGF10 binding, fluorescence 635 nm, higher = more signal
[6] = test system: glycogen synthase kinase-3 (GSK3A per assay name; protocol says GSK3B); experiment: GSK3 binders on small-molecule microarrays, primary screen, biochemical, small-molecule microarray, 635 nm fluorescence, GSK3A (AID 1103); conditions: small-molecule microarray binding, fluorescence 635 nm; higher = more signal; also: the record names both GSK3A and GSK3B
[7] = target: Epidermal growth factor receptor (Homo sapiens) (UniProt P00533); experiment: EGFR binders on small-molecule microarrays, primary screen, biochemical, small-molecule microarray, 635 nm fluorescence (AID 1104); conditions: EGFR binding, higher = more signal;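 also: score merges 667 nm emission intensity with spot signal to noise over triplicate slides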
[8] = target: Follistatin-related protein 3 (Homo sapiens) (UniProt O95633); experiment: FSTL3 binders on small-molecule microarrays, primary screen, biochemical, small-molecule microarray, 635 nm fluorescence (AID 1105); conditions: FSTL3 binding, higher = more signal;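 also: score merges emission near 667 nm and signal to noise per printed spot across three slides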
[9] = target: Dickkopf-related protein 1 (Homo sapiens) (UniProt O94907); experiment: DKK1 binders on small-molecule microarrays, primary screen, biochemical, small-molecule microarray, 635 nm fluorescence scan (AID 1106); conditions: DKK1 binding, higher = more signal;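 also: score merges emission near 667 nm with signal to noise over three replicate slides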
[10] = test system: Inhibin beta A chain (activin A); experiment: INHBA (activin A) binders on microarrays, primary screen, biochemical, small-molecule microarray, 635 nm fluorescence scan (AID 1107); conditions: small-molecule microarray binding, higher = more signal;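 also: mouse activin A protein probed at 4.33 µg/mL on printed slides; score merges bound-protein fluorescence near 667 nm with spot signal-to-noise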

Chain of Follistatin-related protein 3 (Homo sapiens) (O95633 whole entry, looked up): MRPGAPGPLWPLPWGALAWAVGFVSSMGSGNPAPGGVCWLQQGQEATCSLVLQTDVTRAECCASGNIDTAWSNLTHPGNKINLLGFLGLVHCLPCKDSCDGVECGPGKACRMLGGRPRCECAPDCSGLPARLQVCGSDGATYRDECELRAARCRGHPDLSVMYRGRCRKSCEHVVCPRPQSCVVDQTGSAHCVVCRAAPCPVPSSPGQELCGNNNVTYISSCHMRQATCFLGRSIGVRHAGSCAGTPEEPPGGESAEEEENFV
Chain of Dickkopf-related protein 1 (Homo sapiens) (O94907 whole entry, looked up): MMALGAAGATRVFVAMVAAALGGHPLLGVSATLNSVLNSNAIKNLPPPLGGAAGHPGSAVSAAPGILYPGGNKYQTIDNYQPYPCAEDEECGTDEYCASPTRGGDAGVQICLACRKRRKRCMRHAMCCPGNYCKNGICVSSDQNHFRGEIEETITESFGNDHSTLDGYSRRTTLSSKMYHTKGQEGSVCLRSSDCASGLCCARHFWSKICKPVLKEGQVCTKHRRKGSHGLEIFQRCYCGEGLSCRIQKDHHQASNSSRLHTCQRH
Chain of Epidermal growth factor receptor (Homo sapiens) (P00533 whole entry, looked up): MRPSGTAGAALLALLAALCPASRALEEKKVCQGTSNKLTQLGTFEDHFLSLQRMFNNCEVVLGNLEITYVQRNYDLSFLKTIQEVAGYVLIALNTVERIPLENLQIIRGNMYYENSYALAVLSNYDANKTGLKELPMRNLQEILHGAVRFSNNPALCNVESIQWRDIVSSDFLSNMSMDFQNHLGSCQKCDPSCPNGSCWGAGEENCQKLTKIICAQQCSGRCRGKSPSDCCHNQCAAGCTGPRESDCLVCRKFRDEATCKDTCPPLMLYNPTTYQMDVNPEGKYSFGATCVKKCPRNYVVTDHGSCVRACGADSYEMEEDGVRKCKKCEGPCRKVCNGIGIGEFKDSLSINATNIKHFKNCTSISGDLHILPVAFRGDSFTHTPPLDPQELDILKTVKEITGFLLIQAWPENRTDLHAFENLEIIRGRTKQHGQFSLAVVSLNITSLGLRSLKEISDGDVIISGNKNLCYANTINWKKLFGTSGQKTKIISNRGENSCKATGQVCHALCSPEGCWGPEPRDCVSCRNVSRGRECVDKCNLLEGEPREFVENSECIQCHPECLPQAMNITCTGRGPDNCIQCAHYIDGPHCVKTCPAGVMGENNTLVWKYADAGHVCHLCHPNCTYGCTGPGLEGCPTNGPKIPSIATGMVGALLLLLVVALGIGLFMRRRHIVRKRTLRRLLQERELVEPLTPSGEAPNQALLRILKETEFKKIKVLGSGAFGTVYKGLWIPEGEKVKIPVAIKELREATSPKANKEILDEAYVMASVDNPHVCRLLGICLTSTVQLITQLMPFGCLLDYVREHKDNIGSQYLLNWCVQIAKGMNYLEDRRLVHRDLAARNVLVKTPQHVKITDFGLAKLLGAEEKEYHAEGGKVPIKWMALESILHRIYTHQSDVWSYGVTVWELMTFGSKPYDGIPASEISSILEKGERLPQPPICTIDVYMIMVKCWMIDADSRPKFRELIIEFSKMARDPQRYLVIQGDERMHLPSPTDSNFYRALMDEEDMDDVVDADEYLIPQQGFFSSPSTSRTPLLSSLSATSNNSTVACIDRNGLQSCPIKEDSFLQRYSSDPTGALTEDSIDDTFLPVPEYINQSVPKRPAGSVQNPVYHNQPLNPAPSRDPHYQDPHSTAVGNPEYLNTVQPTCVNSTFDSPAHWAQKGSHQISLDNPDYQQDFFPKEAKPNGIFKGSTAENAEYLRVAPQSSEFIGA
Chain of Fibroblast growth factor 10 (Homo sapiens) (O15520 whole entry, looked up): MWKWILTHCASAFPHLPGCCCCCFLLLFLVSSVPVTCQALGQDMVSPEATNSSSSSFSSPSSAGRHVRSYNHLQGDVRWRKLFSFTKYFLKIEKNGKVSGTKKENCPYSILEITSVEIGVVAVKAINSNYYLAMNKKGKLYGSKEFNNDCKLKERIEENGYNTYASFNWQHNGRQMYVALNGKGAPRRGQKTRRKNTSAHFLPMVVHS

Compound: COC(=O)[C@]1(Cc2ccccc2CN=[N+]=[N-])N=C(c2ccc(OCCCO)cc2)O[C@@H]1c1ccccc1N=[N+]=[N-]
- composite z-score [1]: 0.973
- composite z-score [2]: -0.507
- composite z-score [3]: 0.172
- z-score [4]: -0.346 (inactive)
- composite z-score [5]: 0.267
- composite z-score [6]: 0.135
- composite z-score [7]: -0.296
- composite z-score [8]: -0.332
- composite z-score [9]: -0.268
- composite z-score [10]: 1.08

Compound: COc1cccc(C)c1NC(=O)O[C@H]1[C@H](OC(=O)Nc2ccccc2-c2ccccc2)[C@@H](OC(=O)Nc2ccccc2-c2ccccc2)[C@@H](OC)O[C@@H]1CO
- composite z-score [1]: 1.3
- composite z-score [2]: 0.629
- composite z-score [3]: 0.573
- z-score [4]: 0.152 (inactive)
- composite z-score [5]: 1.4
- composite z-score [6]: 1.1
- composite z-score [7]: 0.316
- composite z-score [8]: 1.43
- composite z-score [9]: 0.244
- composite z-score [10]: 0.601

Compound: O=C1c2ccccc2[C@@]2(Cc3ccccc3N(CC(F)(F)F)C2=O)[C@H](c2ccc(CO)cc2)N1Cc1ccccc1
- composite z-score [1]: -0.33
- composite z-score [2]: -0.449
- composite z-score [3]: -0.419
- z-score [4]: -0.719 (inactive)
- composite z-score [5]: -0.0636
- composite z-score [6]: 0.387
- composite z-score [7]: -0.171
- composite z-score [8]: 0.766
- composite z-score [9]: 0.309
- composite z-score [10]: 1.32

Compound: CCCCCCCCCCC(O)C1C=CC2C(=O)N(C)C(=O)C2N1Nc1ccccc1 (stereo not given)
- composite z-score [1]: -1.02
- composite z-score [2]: -0.0132
- composite z-score [3]: 0.937
- z-score [4]: 0.953 (inactive)
- composite z-score [5]: -1.09
- composite z-score [6]: -1.09
- composite z-score [7]: -1.33
- composite z-score [8]: -1.54
- composite z-score [9]: -1.22
- composite z-score [10]: 1.17

Compound: CCCCN1CC=CC23O[C@@H]4/C=C\CCCOC(=O)C4[C@H]2C(=O)N(CCCCCCO)[C@@H]3C1=O (stereo not given in full)
- composite z-score [1]: 0.502
- composite z-score [2]: -0.196
- composite z-score [3]: 0.663
- z-score [4]: -1.09 (inactive)
- composite z-score [5]: -0.764
- composite z-score [6]: -0.755
- composite z-score [7]: -1.08
- composite z-score [8]: -0.451
- composite z-score [9]: -1.75
- composite z-score [10]: 0.627

Compound: Cc1ccc(S[C@]2(C(=O)NCc3ccccc3)CC(=O)N(Cc3ccccc3Cl)[C@@H]2c2ccc(CO)cc2)cc1
- composite z-score [1]: 1.07
- composite z-score [2]: 0.169
- composite z-score [3]: 0.603
- z-score [4]: -0.419 (inactive)
- composite z-score [5]: -0.35
- composite z-score [6]: 0.165
- composite z-score [7]: -1.31
- composite z-score [8]: -0.648
- composite z-score [9]: -0.743
- composite z-score [10]: 0.0073

Compound: CC[C@@H](O[Si](C#C[Si](C(C)C)(C(C)C)C(C)C)(C(C)C)C(C)C)c1cn([C@H](C)c2ccccc2)nn1
- composite z-score [1]: 0.43
- composite z-score [2]: 0.0317
- composite z-score [3]: -0.328
- z-score [4]: 0.242 (inactive)
- composite z-score [5]: 0.403
- composite z-score [6]: 0.136
- composite z-score [7]: 0.533
- composite z-score [8]: 0.658
- composite z-score [9]: 0.432
- composite z-score [10]: -0.142

Compound: C=CC[C@H](O)c1ccc(O)c(F)c1
- composite z-score [1]: 0.399
- composite z-score [2]: -0.727
- composite z-score [3]: 0.328
- z-score [4]: -0.339 (inactive)
- composite z-score [5]: -0.809
- composite z-score [6]: -1.13
- composite z-score [7]: -1.23
- composite z-score [8]: -0.418
- composite z-score [9]: -1.97
- composite z-score [10]: -2.89

Source: PubChem BioAssay
